# Laboratory results published in PubChem BioAssay (EPA / NIEHS).
# Inconclusive results are not listed. The source made the active and inactive calls. The calls were made as follows: active = hit-call score of the fitted dose curve at least 0.9, where 1 is the maximum; inconclusive = response in the unintended direction; inactive = score below 0.9.
# Biological target: Hepatocyte nuclear factor 4-alpha (Homo sapiens) (UniProt P41235)
# Assay: ATG_HNF4a_TRANS: Attagene TRANS-FACTORIAL HepG2 Assay for human Hepatocyte Nuclear Factor 4 alpha (HNF4a) (AID 2282982)
# Settings: HepG2 HNF4a transactivation reporter, mRNA readout
# Description: ATG_TRANS is a cell-based, multiplexed-readout assay that uses HepG2, a human liver cell line, with measurements taken at 24 hours after chemical dosing in a 24-well plate.ATG_HNF4a_TRANS is one of 30 assay component(s) measured or calculated from the ATG_TRANS assay. It is designed to make measurements of mRNA induction, a form of inducible reporter, as detected with fluorescence intensity signals by Reverse transcription polymerase chain reaction (RT-PCR) and Capillary electrophoresis technology.Data from the assay component ATG_HNF4a_TRANS was analyzed into 1 assay endpoint. This assay endpoint, ATG_HNF4a_TRANS, was analyzed in the positive analysis fitting direction relative to DMSO as the negative control and baseline of activity. Using a type of inducible reporter, measures of mRNA for gain-of-signal activity can be used to understand the reporter gene at the transcription factor-level as they relate to the gene HNF4A. Furthermore, this assay endpoint can be referred to as a primary readout, because this assay has produced multiple assay endpoints where this one serves a reporter gene function. To generalize the intended target to other relatable targets, this assay endpoint is annotated to the nuclear receptor intended target family, where the subfamily is orphan.
# Human liver HepG2 cells are transiently transfected with multiple reporter transcription units (MRTUs) in 6-well plates using FuGene 6 reagent (Roche; 3 ml FuGene/1 mg DNA). The MRTU constructs are regulated by a cis-regulating element (promoter). […] A major difference between the CIS and TRANS system is that in CIS activities of endogenous TFs are measured, whereas the TRANS assay evaluates changes in activities of exogenous, chimeric NR-Gal4 proteins. […] At the end of 24 hour incubation, total RNA was isolated using TriZol reagent (Invitrogen). The isolated RNA is then reverse-transcribed using oligo(dT) primer and Mo-MLV reverse transcriptase (Invitrogen) with DNAse I (Ambion) treatment for 30 min. The one-tenth of the produced cDNA was amplified by PCR using Taq DNA polymerase (Invitrogen) and two reporter sequence-specific primers. The PCR products were fluorescently labeled by primer extension with 6-arboxyfluorescein (6-FAM) 5'-labeled reporter sequence-specific primer (2 min at 95 C, 20 s at 68 C and 10 min at 72 C) and these products were digested with 5U of HpaI (New England Biolabs) for 2h at 37 C. The fragments were purified using Qiaquick PCR columns (Qiagen), analyzed on an ABI 3130xL genetic analyzer (Applied Biosystems) with peak positions identified by using a set of X-rhodamine (ROX)-labeled MapMarker1000 molecular weight standards (BioVentures). The raw capillary electrophoresis data was processed using Attagraph software (Attagene).
# Chain of Hepatocyte nuclear factor 4-alpha (Homo sapiens) (P41235 whole entry, looked up): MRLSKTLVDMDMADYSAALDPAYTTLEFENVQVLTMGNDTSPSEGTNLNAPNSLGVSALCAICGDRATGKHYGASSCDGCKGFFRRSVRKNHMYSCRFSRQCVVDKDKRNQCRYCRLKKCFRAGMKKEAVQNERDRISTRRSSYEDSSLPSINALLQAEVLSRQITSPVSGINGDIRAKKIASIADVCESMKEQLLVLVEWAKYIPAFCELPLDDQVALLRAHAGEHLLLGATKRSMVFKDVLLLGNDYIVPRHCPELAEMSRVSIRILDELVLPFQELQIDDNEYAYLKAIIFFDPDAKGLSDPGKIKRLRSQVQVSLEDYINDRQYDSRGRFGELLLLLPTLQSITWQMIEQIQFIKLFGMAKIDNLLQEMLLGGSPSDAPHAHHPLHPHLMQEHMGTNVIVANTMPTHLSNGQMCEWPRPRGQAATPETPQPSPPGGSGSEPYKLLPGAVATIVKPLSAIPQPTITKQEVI
SMILES,outcome,AC50
CCCC(C)CCC(C)=O (stereo not given),inactive,–
CCN(CC)c1ccc(C(=O)c2ccccc2C(=O)O)c(O)c1,inactive,–
CCOC(=O)NNc1nncc2ccccc12,inactive,–
COc1ccc(C(Cl)=C(c2ccc(OC)cc2)c2ccc(OC)cc2)cc1,inactive,–
CCCCCCCCCCCCCCCC[N+](C)(C)CC,–,11 µM (active)
Cc1cc(C)c(C)c(C)c1,inactive,–
CC(C)(C)c1ccc(OC(=O)c2ccccc2O)cc1,inactive,–
CCCCCCOc1cc(C)c(O)c(C)c1C,inactive,–
CCOC(=O)CC,inactive,–
CC(C)=CCC/C(C)=C\C#N,inactive,–
CO[Si](OC)(OC)c1ccccc1,inactive,–
CCCCCC(C)O (stereo not given),inactive,–
CC[C@H]1OC(=O)[C@H](C)[C@@H](O[C@H]2C[C@@](C)(OC)[C@@H](O)[C@H](C)O2)[C@H](C)[C@@H](O[C@@H]2O[C@H](C)C[C@H](N(C)C)[C@H]2O)[C@](C)(O)C[C@@H](C)C(=NOCOCCOC)[C@H](C)[C@@H](O)[C@]1(C)O,inactive,–
NC(=O)c1ccccc1O,inactive,–
CC1OC1C1CCC2(C)OC2C1 (stereo not given),inactive,–
CCCCCCCCCCCCCCCC[n+]1ccccc1,–,19.8 µM (active)
Oc1ccc(Cl)cc1Cc1cc(Cl)ccc1O,inactive,–
CCCCCCCCCCCCCCCCCC#N,inactive,–
CC(C)=CCC[C@H](C)CCO,inactive,–
C=CCOCC(O)CCl (stereo not given),inactive,–

SMILES,outcome,AC50
O=C(Nc1ccccc1SSc1ccccc1NC(=O)c1ccccc1)c1ccccc1,inactive,–
C=CCCCCCCCCC(=O)OCCCC,inactive,–
C1CN(SSN2CCOCC2)CCO1,inactive,–
CC(=O)OCc1ccco1,inactive,–
O=c1cc(-c2ccccc2)oc2ccccc12,inactive,–
CC=CCO,inactive,–
c1ccc(-c2ccccn2)nc1,inactive,–
Cc1ccccc1C,inactive,–
CCCCCCCCc1ccc(Nc2ccc(CCCCCCCC)cc2)cc1,inactive,–
CC(C)CCCC(C)CC=O (stereo not given),inactive,–
OCCCS,inactive,–
CCOc1nc(F)cc2nc(S(=O)(=O)Nc3c(Cl)cccc3C(=O)OC)nn12,inactive,–
CCC(C)OC(=O)c1ccc(O)cc1 (stereo not given),inactive,–
C=C(C)c1cccc(C(C)(C)N=C=O)c1,inactive,–
CC(=O)OCC(C)OC(C)=O (stereo not given),inactive,–
O=C(Nc1cccc(C(F)(F)F)c1)c1cc(Br)cc(Br)c1O,inactive,–
CC(C)C(=O)C(C)C,inactive,–
Cc1ccc(N)c([N+](=O)[O-])c1,inactive,–
CC(=O)NS(=O)(=O)c1ccc(N)cc1,inactive,–
CC(C)(C)c1n[nH]c(=O)n(N)c1=O,inactive,–
